Out of some 290,000 compounds screened, about 1,000 (0.34%) were called active. Rule as the data show it: active = inhibition above about 50% (passing the limit was not always enough); inconclusive = no clear call, values can overlap the other calls. The sample as a whole holds a higher share of actives than the screen did.

SUMO-conjugating enzyme UBC9 (Homo sapiens), sequence (P63279 whole entry, looked up): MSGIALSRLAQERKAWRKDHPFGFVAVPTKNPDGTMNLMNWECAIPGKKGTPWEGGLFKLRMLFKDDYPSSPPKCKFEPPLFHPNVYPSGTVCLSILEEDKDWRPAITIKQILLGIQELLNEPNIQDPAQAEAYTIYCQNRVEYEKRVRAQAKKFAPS

The assay concerns the target SUMO-conjugating enzyme UBC9 (Homo sapiens) (UniProt P63279). Put plainly: inhibitors of in vitro SUMOylation cascade, primary screen, biochemical, HTRF, uHTS (AID 2006). As to conditions: HTRF SUMOylation assay, SAE1/SAE2 + UBC9, in vitro; at 35 µM; hits give high values. In general terms: In TR-FRET formats the signal depends on donor and acceptor labels being close together.
The term inhibition denotes the drop in the measured response relative to a control, in per cent. For `CC1CCC(N(C)C2CCN(C)CC2)CC1` (stereo not given), the inhibition is 9.4% (inactive).
Consider `CC(c1ccccc1)(c1ccccc1)c1ccncc1`, for which the inhibition was 4.4% (inactive).
As to `O=C1NC(=O)N(c2ccccc2)C(=O)/C1=C/c1ccc([N+](=O)[O-])s1`, the inhibition was 51.6% (active).
`COc1cccc(N2C(=O)NC(=O)/C(=C\c3ccc([N+](=O)[O-])s3)C2=O)c1`: the inhibition is 41.7% (inactive).
In the case of `Cc1cccc(N2C(=O)NC(=O)/C(=C\c3cnn(-c4ccccc4)c3)C2=O)c1` it was -3.4% (inactive).

Values taken from PubChem BioAssay AID2006 (Sanford-Burnham Center for Chemical Genomics, 2009).
